Measurements taken from PubChem BioAssay (NCI).
The panel holds about 79,000 compounds, 15% with a hit somewhere; the sample as a whole holds those more often. Unmarked numbers belong to inactive results. The source made the active and inactive calls. Rule as the data show it: active = growth inhibition above about 70%; inactive = the rest.

How the values were obtained:
[1] = NCI Yeast Anticancer Drug Screen. Data for the rad50 strain (AID 155);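 also: 0% = growth of vehicle-only cultures of the same strain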; settings: S. cerevisiae rad50 strain growth inhibition, hits give high values
Method in brief: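 DNA repair mutant yeast, compound exposure, growth read-out; inhibition is taken relative to vehicle.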

[2] = NCI Yeast Anticancer Drug Screen. Data for the mec2-1 strain (AID 157); settings: S. cerevisiae mec2-1 strain, hits give high values
Method in brief: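 Using mec2-1 yeast: add compound, measure growth, express inhibition versus vehicle-treated cultures.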

[3] = NCI Yeast Anticancer Drug Screen. Data for the sgs1 mgt1 strain (AID 161);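 also: 0% = growth of cultures given vehicle only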; settings: S. cerevisiae sgs1 mgt1 strain, hits give high values
Method in brief: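 Percent growth inhibition was derived by comparing compound-exposed mutant yeast with vehicle-exposed cultures. The strain carries alterations in DNA damage repair.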

[4] = NCI Yeast Anticancer Drug Screen. Data for the cln2 rad14 strain (AID 165);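 also: 0% = growth equal to vehicle treated cultures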; settings: S. cerevisiae cln2 rad14 strain, hits give high values
Method in brief: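 Yeast strain cln2 rad14, bearing defects in cell cycle control and DNA repair, serves as the test system; values reflect growth inhibition compared with vehicle.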

[5] = NCI Yeast Anticancer Drug Screen. Data for the bub3 strain (AID 167); settings: S. cerevisiae bub3 mutant strain, hits give high values
Method in brief: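 In this screen, a yeast mutant lacking normal mitotic checkpoint function is challenged with compound. Relative growth versus vehicle gives the inhibition value.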

[6] = NCI Yeast Anticancer Drug Screen. Data for the mlh1 rad18 strain (AID 175); settings: S. cerevisiae mlh1 rad18 strain growth inhibition, hits give high values
Method in brief: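 Steps: expose repair-defective yeast to compound; measure growth; express inhibition against vehicle-treated controls.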

[7] = at 5.0 µM (retest, dose inferred, filed as 0.5)
[8] = at 50.0 µM (retest, dose inferred, filed as 5.0)

COc1cccc2c1C1c3ccccc3Sc3cccc(c31)O2 (configuration not stated)
growth inhibition [1, 7]: 6%
growth inhibition [1, 8]: 3%
growth inhibition ([1]; at 50.0 µM): 5.2%
growth inhibition [2, 7]: 6%
growth inhibition [2, 8]: 3%
growth inhibition ([2]; at 50.0 µM): 18.3%
growth inhibition [3, 7]: 4%
growth inhibition [3, 8]: 3%
growth inhibition ([3]; at 50.0 µM): 19.6%
growth inhibition [4, 7]: 1%
growth inhibition [4, 8]: -21%
growth inhibition ([4]; at 50.0 µM): 40.2%
growth inhibition [5, 7]: -1%
growth inhibition [5, 8]: -2%
growth inhibition ([5]; at 50.0 µM): 43.9%
growth inhibition [6, 7]: 4%
growth inhibition [6, 8]: 1%
growth inhibition ([6]; at 50.0 µM): 21.1%

CC(=O)OCCSCCOC(C)=O
growth inhibition [1, 7]: 20%
growth inhibition [1, 8]: 90% (active)
growth inhibition ([1]; at 50.0 µM): 76.4% (active)
growth inhibition [2, 7]: -1%
growth inhibition [2, 8]: 84% (active)
growth inhibition ([2]; at 50.0 µM): 29.4%
growth inhibition [3, 7]: 6%
growth inhibition [3, 8]: 88% (active)
growth inhibition ([3]; at 50.0 µM): 81% (active)
growth inhibition [4, 7]: 7%
growth inhibition [4, 8]: 23%
growth inhibition ([4]; at 50.0 µM): 12.2%
growth inhibition [5, 7]: 7%
growth inhibition [5, 8]: 88% (active)
growth inhibition ([5]; at 50.0 µM): 39%
growth inhibition [6, 7]: 7%
growth inhibition [6, 8]: 90% (active)
growth inhibition ([6]; at 50.0 µM): 78.3% (active)

CSc1ncnc2nn(C3OC(COC(=O)c4ccccc4)C(OC(=O)c4ccccc4)C3OC(=O)c3ccccc3)nc12 (configuration not stated)
growth inhibition [1, 7]: -16%
growth inhibition [1, 8]: -1%
growth inhibition ([1]; at 50.0 µM): -14.8%
growth inhibition [2, 7]: -1%
growth inhibition [2, 8]: -6%
growth inhibition ([2]; at 50.0 µM): 17.9%
growth inhibition [3, 7]: -6%
growth inhibition [3, 8]: 1%
growth inhibition ([3]; at 50.0 µM): -13.6%
growth inhibition [4, 7]: -1%
growth inhibition [4, 8]: -9%
growth inhibition ([4]; at 50.0 µM): 40.3%
growth inhibition [5, 7]: -3%
growth inhibition [5, 8]: 3%
growth inhibition ([5]; at 50.0 µM): -11.2%
growth inhibition [6, 7]: -5%
growth inhibition [6, 8]: -3%
growth inhibition ([6]; at 50.0 µM): 15.2%

COC(=O)c1nc(=S)[nH]c(C(=O)OC)c1C(=O)c1c(C)[nH]c2ccccc12
growth inhibition [1, 7]: -7%
growth inhibition [1, 8]: -2%
growth inhibition ([1]; at 50.0 µM): -25%
growth inhibition [2, 7]: -3%
growth inhibition [2, 8]: 7%
growth inhibition ([2]; at 50.0 µM): -5.5%
growth inhibition [3, 7]: 2%
growth inhibition [3, 8]: 1%
growth inhibition ([3]; at 50.0 µM): -5.15%
growth inhibition [4, 7]: 1%
growth inhibition [4, 8]: -4%
growth inhibition ([4]; at 50.0 µM): 30.7%
growth inhibition [5, 7]: -6%
growth inhibition [5, 8]: -7%
growth inhibition ([5]; at 50.0 µM): -2.3%
growth inhibition [6, 7]: -7%
growth inhibition [6, 8]: -2%
growth inhibition ([6]; at 50.0 µM): 62.2%

Cc1cc(O)ccc1C1(c2ccc(F)cc2)OC(=O)c2ccccc21 (configuration not stated)
growth inhibition [1, 7]: 31%
growth inhibition [1, 8]: 99% (active)
growth inhibition ([1]; at 50.0 µM): 90.1% (active)
growth inhibition [2, 7]: 32%
growth inhibition [2, 8]: 99% (active)
growth inhibition ([2]; at 50.0 µM): 91.8% (active)
growth inhibition [3, 7]: 37%
growth inhibition [3, 8]: 99% (active)
growth inhibition ([3]; at 50.0 µM): 88.2% (active)
growth inhibition [4, 7]: 31%
growth inhibition [4, 8]: 97% (active)
growth inhibition ([4]; at 50.0 µM): 91.5% (active)
growth inhibition [5, 7]: 29%
growth inhibition [5, 8]: 98% (active)
growth inhibition ([5]; at 50.0 µM): 90.3% (active)
growth inhibition [6, 7]: 45%
growth inhibition [6, 8]: 99% (active)
growth inhibition ([6]; at 50.0 µM): 89.6% (active)

CCCCCCCCCCCCCCCCN[Si](NCCCCCCCCCCCCCCCC)(NCCCCCCCCCCCCCCCC)NCCCCCCCCCCCCCCCC
growth inhibition [1, 7]: 97% (active)
growth inhibition [1, 8]: 96% (active)
growth inhibition ([1]; at 50.0 µM): 85.5% (active)
growth inhibition [2, 7]: 99% (active)
growth inhibition [2, 8]: 96% (active)
growth inhibition ([2]; at 50.0 µM): 83.4% (active)
growth inhibition [3, 7]: 99% (active)
growth inhibition [3, 8]: 96% (active)
growth inhibition ([3]; at 50.0 µM): 88.2% (active)
growth inhibition [4, 7]: 98% (active)
growth inhibition [4, 8]: 95% (active)
growth inhibition ([4]; at 50.0 µM): 85.5% (active)
growth inhibition [5, 7]: 99% (active)
growth inhibition [5, 8]: 97% (active)
growth inhibition ([5]; at 50.0 µM): 86% (active)
growth inhibition [6, 7]: 97% (active)
growth inhibition [6, 8]: 95% (active)
growth inhibition ([6]; at 50.0 µM): 83.9% (active)

CCCCCCCCCC1OCC(O)CO1 (configuration not stated) (tested in a mixture with another compound)
growth inhibition [1, 7]: 7%
growth inhibition [1, 8]: 66%
growth inhibition ([1]; at 50.0 µM): 99% (active)
growth inhibition [2, 7]: 9%
growth inhibition [2, 8]: 79% (active)
growth inhibition ([2]; at 50.0 µM): 96.1% (active)
growth inhibition [3, 7]: 10%
growth inhibition [3, 8]: 96% (active)
growth inhibition ([3]; at 50.0 µM): 98.7% (active)
growth inhibition [4, 7]: 3%
growth inhibition [4, 8]: 90% (active)
growth inhibition ([4]; at 50.0 µM): 86.4% (active)
growth inhibition [5, 7]: 8%
growth inhibition [5, 8]: 87% (active)
growth inhibition ([5]; at 50.0 µM): 89.3% (active)
growth inhibition [6, 7]: 12%
growth inhibition [6, 8]: 98% (active)
growth inhibition ([6]; at 50.0 µM): 99.5% (active)

O=C(/C=C/c1cccc2ccccc12)c1cccc([N+](=O)[O-])c1
growth inhibition [1, 7]: 11%
growth inhibition [1, 8]: -10%
growth inhibition ([1]; at 50.0 µM): 12.3%
growth inhibition [2, 7]: -25%
growth inhibition [2, 8]: -15%
growth inhibition ([2]; at 50.0 µM): -4.05%
growth inhibition [3, 7]: -2%
growth inhibition [3, 8]: 2%
growth inhibition ([3]; at 50.0 µM): 14.3%
growth inhibition [4, 7]: 7%
growth inhibition [4, 8]: 5%
growth inhibition ([4]; at 50.0 µM): 0%
growth inhibition [5, 7]: -8%
growth inhibition [5, 8]: -12%
growth inhibition ([5]; at 50.0 µM): -5.2%
growth inhibition [6, 7]: -12%
growth inhibition [6, 8]: -51%
growth inhibition ([6]; at 50.0 µM): -5.35%

Clc1cc(Cl)c2cc3cccc[n+]3cc2c1Cl
growth inhibition [1, 7]: 0%
growth inhibition [1, 8]: 19%
growth inhibition ([1]; at 50.0 µM): 90.2% (active)
growth inhibition [2, 7]: -11%
growth inhibition [2, 8]: 33%
growth inhibition ([2]; at 50.0 µM): 93.5% (active)
growth inhibition [3, 7]: 2%
growth inhibition [3, 8]: -18%
growth inhibition ([3]; at 50.0 µM): 79.2% (active)
growth inhibition [4, 7]: 4%
growth inhibition [4, 8]: 31%
growth inhibition ([4]; at 50.0 µM): 54.2%
growth inhibition [5, 7]: -12%
growth inhibition [5, 8]: 49%
growth inhibition ([5]; at 50.0 µM): 87.8% (active)
growth inhibition [6, 7]: -14%
growth inhibition [6, 8]: 55%
growth inhibition ([6]; at 50.0 µM): 96.1% (active)
